From publication PMC9838217, “Structure of SALL4 zinc finger domain reveals link between AT-rich DNA binding and Okihiro syndrome” come the findings set out here.

Holding throughout (test): HT-SELEX; high values mean tight binding
Common to all, as to settings: protein: recombinant; vector His6-GST; dsDNA, one strand shown

Test [1] has as its target T1, SALL4 ZFC4 WT (HT-SELEX) (Mus musculus, UniProt Q8BX22 870-940).
T1 sequence: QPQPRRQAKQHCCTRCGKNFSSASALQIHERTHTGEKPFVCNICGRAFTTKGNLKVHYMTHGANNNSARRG
The method in brief:
(§1)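 Purified recombinant mouse SALL4 zinc finger cluster 4 (residues 870–940, 1 µg) was incubated with library DNA (1.5 µg first cycle, 200 ng later) in 100 µl buffer (10 mM Tris–HCl pH 7.5, 50 mM NaCl, poly(dI-dC), DTT) for 10 min at room temperature. Ni2+ bead-captured complexes were washed, PCR-amplified and reselected for up to 6 cycles, in triplicate, then MiSeq-sequenced and scanned for 6-mers. Binding signal is each canonical k-mer's read fraction as fold change versus the initial random library.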

Test [2] has as its target T2, SALL4 ZFC4 R900W (HT-SELEX) (Mus musculus, UniProt Q8BX22 870-940, R900W).
T2 sequence: T1 sequence with R31W
The gist of the method:
as §1

The target of test [3] is T3, SALL4 ZFC4 G921D (HT-SELEX) (Mus musculus, UniProt Q8BX22 870-940, G921D).
T3 sequence: T1 sequence with G52D
The method in brief: as §1

Where a chain is given by its changes, count along the chain named.

With ATGATC, the values for the binding signal in test [1], in test [2] and in test [3] were 1.37 ± 0.0972 fold-change vs cycle 0, 1.46 ± 0.0896 fold-change vs cycle 0 and 1.48 ± 0.0835 fold-change vs cycle 0, respectively.
In the case of CGGGTA, the binding signal was determined as 0.363 ± 0.0204 fold-change vs cycle 0 in test [1], 0.435 ± 0.0153 fold-change vs cycle 0 in test [2] and 0.521 ± 0.0456 fold-change vs cycle 0 in test [3].
For ACTAGA the same measures were 1.39 ± 0.0596 fold-change vs cycle 0, 1.52 ± 0.0902 fold-change vs cycle 0 and 1.41 ± 0.142 fold-change vs cycle 0.
On to GACGGA, for which the binding signal is 0.372 ± 0.0168 fold-change vs cycle 0 in test [1], 0.427 ± 0.0141 fold-change vs cycle 0 in test [2] and 0.545 ± 0.0666 fold-change vs cycle 0 in test [3].
Take GGTAAA: the values for the binding signal in test [1], in test [2] and in test [3] were 1.19 ± 0.0123 fold-change vs cycle 0, 1.3 ± 0.0352 fold-change vs cycle 0 and 1.23 ± 0.0522 fold-change vs cycle 0, respectively.
For AGTGAC the same measures were 0.776 ± 0.012 fold-change vs cycle 0, 0.91 ± 0.0317 fold-change vs cycle 0 and 0.973 ± 0.0424 fold-change vs cycle 0.
With AAATTC, the binding signal in test [1] was determined as 1.76 ± 0.142 fold-change vs cycle 0; in test [2], 1.66 ± 0.0813 fold-change vs cycle 0; in test [3], 1.58 ± 0.109 fold-change vs cycle 0.
ATCCAA: the binding signal was 1.28 ± 0.0363 fold-change vs cycle 0 in test [1], 1.37 ± 0.0499 fold-change vs cycle 0 in test [2] and 1.32 ± 0.0492 fold-change vs cycle 0 in test [3].
For GGATTA, the binding signal in test [1] worked out at 1.49 ± 0.0733 fold-change vs cycle 0; in test [2], 1.47 ± 0.0516 fold-change vs cycle 0; in test [3], 1.38 ± 0.0744 fold-change vs cycle 0.
Regarding AAACTT, the binding signal in test [1] came out at 1.81 ± 0.119 fold-change vs cycle 0; in test [2], 1.89 ± 0.128 fold-change vs cycle 0; in test [3] it was 1.68 ± 0.174 fold-change vs cycle 0.
CAATTA: the results for the binding signal in test [1], in test [2] and in test [3] were 1.91 ± 0.128 fold-change vs cycle 0, 1.83 ± 0.147 fold-change vs cycle 0 and 1.71 ± 0.164 fold-change vs cycle 0, respectively.
For AGCCCT the same measures were 0.343 ± 0.0204 fold-change vs cycle 0, 0.423 ± 0.0426 fold-change vs cycle 0 and 0.56 ± 0.0891 fold-change vs cycle 0.
As to CGATTC, the binding signal is 0.682 ± 0.0336 fold-change vs cycle 0 in test [1], 0.738 ± 0.0472 fold-change vs cycle 0 in test [2] and 0.84 ± 0.0386 fold-change vs cycle 0 in test [3].
On to GTTAAC, for which the binding signal in test [1] came out at 1.39 ± 0.126 fold-change vs cycle 0; in test [2] it was 1.53 ± 0.0957 fold-change vs cycle 0; in test [3], 1.38 ± 0.101 fold-change vs cycle 0.
As for AGTGCA, the binding signal turned out to be 0.627 ± 0.0465 fold-change vs cycle 0 in test [1], 0.704 ± 0.0363 fold-change vs cycle 0 in test [2] and 0.802 ± 0.0221 fold-change vs cycle 0 in test [3].
In the case of ATCTTG, the values for the binding signal in test [1], in test [2] and in test [3] were 1.3 ± 0.0534 fold-change vs cycle 0, 1.44 ± 0.0813 fold-change vs cycle 0 and 1.38 ± 0.0795 fold-change vs cycle 0, respectively.
Regarding ATGTAA, the binding signal is 2.3 ± 0.158 fold-change vs cycle 0 in test [1], 2.09 ± 0.134 fold-change vs cycle 0 in test [2] and 1.83 ± 0.187 fold-change vs cycle 0 in test [3].
For GAGATA, the binding signal came to 1.52 ± 0.0868 fold-change vs cycle 0 in test [1], 1.54 ± 0.105 fold-change vs cycle 0 in test [2] and 1.45 ± 0.133 fold-change vs cycle 0 in test [3].
For GATCGA the same measures were 0.664 ± 0.0531 fold-change vs cycle 0, 0.763 ± 0.0206 fold-change vs cycle 0 and 0.91 ± 0.0578 fold-change vs cycle 0.
Turning to GGTTTA, the binding signal in test [1] worked out at 1.2 ± 0.0627 fold-change vs cycle 0; in test [2] it was 1.28 ± 0.0514 fold-change vs cycle 0; in test [3], 1.24 ± 0.0515 fold-change vs cycle 0.
CCCACA: the values for the binding signal in test [1], in test [2] and in test [3] were 0.389 ± 0.0158 fold-change vs cycle 0, 0.42 ± 0.0162 fold-change vs cycle 0 and 0.523 ± 0.0663 fold-change vs cycle 0, respectively.
In the case of AGCTTC, the binding signal stood at 0.709 ± 0.0328 fold-change vs cycle 0 in test [1], 0.839 ± 0.0164 fold-change vs cycle 0 in test [2] and 0.895 ± 0.0229 fold-change vs cycle 0 in test [3].
Take AGGCAT: the binding signal in test [1] amounted to 0.627 ± 0.0329 fold-change vs cycle 0; in test [2], 0.715 ± 0.0142 fold-change vs cycle 0; in test [3], 0.816 ± 0.0443 fold-change vs cycle 0.
For CAACCC, the binding signal worked out at 0.417 ± 0.0301 fold-change vs cycle 0 in test [1], 0.488 ± 0.0225 fold-change vs cycle 0 in test [2] and 0.582 ± 0.0463 fold-change vs cycle 0 in test [3].
As for CACTCC, the binding signal stood at 0.513 ± 0.0257 fold-change vs cycle 0 in test [1], 0.603 ± 0.0288 fold-change vs cycle 0 in test [2] and 0.684 ± 0.0287 fold-change vs cycle 0 in test [3].
As for ATGCTA, the binding signal came to 1.28 ± 0.0551 fold-change vs cycle 0 in test [1], 1.34 ± 0.0761 fold-change vs cycle 0 in test [2] and 1.31 ± 0.0688 fold-change vs cycle 0 in test [3].
Consider ATGTAC, for which the results for the binding signal in test [1], in test [2] and in test [3] were 1.295 ± 0.0117 fold-change vs cycle 0, 1.38 ± 0.0189 fold-change vs cycle 0 and 1.32 ± 0.0512 fold-change vs cycle 0, respectively.
For the sequence CCACGA, the binding signal was determined as 0.33 ± 0.0384 fold-change vs cycle 0 in test [1], 0.407 ± 0.011 fold-change vs cycle 0 in test [2] and 0.515 ± 0.0508 fold-change vs cycle 0 in test [3].
For ACCCAG, the binding signal in test [1] was 0.455 ± 0.0148 fold-change vs cycle 0; in test [2], 0.526 ± 0.0133 fold-change vs cycle 0; in test [3], 0.628 ± 0.0574 fold-change vs cycle 0.
As to AAGGTG, the binding signal in test [1] amounted to 0.806 ± 0.0296 fold-change vs cycle 0; in test [2], 0.944 ± 0.0313 fold-change vs cycle 0; in test [3] it was 0.95 ± 0.0211 fold-change vs cycle 0.
